High-throughput results deposited in PubChem by Sanford-Burnham Center for Chemical Genomics.
An excerpt weighted towards active compounds, which were near 2.5% of everything screened.
SKN-1 block: C. elegans SKN-1 inhibition; inhibition, % at 21.8 µM; 360,000 compounds, 0.49% hits; C. elegans VP596 Pgst-4::GFP/RFP ratio, acrylamide-induced, 24 h; AID 624304;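 active means interference check ratio from 0.5 to 1.5 plus GFP to RFP signal ratio inhibition reaching or exceeding a fixed threshold, cut at about 30% in these data, passing the limit was not always enough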
H9c2 TAG inh: inhibitors of triacylglycerol accumulation; H9c2 cells, Nile Red lipid (TAG) fluorescence; cells loaded with 200 µM oleic acid; inhibition, % at 12.5 µM; 230,000 compounds, 0.66% hits;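 active means pattern-corrected inhibition of lipid staining of at least 50% with the nuclear-stain viability signal not falling by more than 50%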;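 further: 0% = DMSO wells and 100% = triacsin C control wells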
hiPSC survival: enhancers of human iPSC single-cell survival. hiPSC single-cell survival, ATPlite luminescence; 100% = ROCK inhibitor wells, 0% = DMSO. survival enhancement, % at 20 µM. 360,000 compounds, 0.044% hits. AID 602274; in the data active means survival enhancement above about 18%;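 further: cells exposed to compounds for 16 hours before the ATP read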
Cardio protect: myocardial damage modulation in H9c2 cells; 360,000 compounds, 0.63% hits; H9c2 cardiomyocytes, H2O2 injury protection, ATPLite, 2 h; protection from H2O2 cell death, % at 20 µM;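 active means compounds giving at least 50% protection of heart cells from peroxide-induced death in the single-dose screen, raw or plate-pattern-corrected value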;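 further: 0% = DMSO wells with peroxide and 100% = DMSO wells without peroxide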
CRFR2-BP antag: CRF-BP/CRF-R2 complex antagonism; AID 588475; inhibition, % at 11.8 µM; 350,000 compounds, 0.59% hits; HEK293 CRF-R2/CRF-BP, CRF-induced calcium fluorescence;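 active means inhibition of the ligand-induced calcium signal above about 50% at the single tested concentration, limit read from the data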
CRFR2-BP ag: agonists of human CRF-binding protein/CRF-R2 receptor complex. 350,000 compounds, 0.46% hits. activation, % at 13.2 µM. HEK293 CRF-R2/CRF-BP, calcium dye fluorescence (FLIPR); percent of saturating CRF peptide response;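 active means activation of at least 50%, plus an integration ratio under a set limit after plate pattern correction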;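 further: plate controls were neutral control wells without compound for no effect and CRF at EC100 for full effect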
Active calls of the source: *; x = no result given; ! = not active in a repeat.

SMILES	SKN-1 block	H9c2 TAG inh	hiPSC survival	Cardio protect	CRFR2-BP antag	CRFR2-BP ag
CCN(CC)c1ccc(/C=C(/C#N)c2nc3ccccc3[nH]2)c(OC(C)C)c1	-1	x	-2	-9	-219	158*
Cc1c(N=C/C=C2/N(C)c3ccccc3C2(C)C)c(=O)n(-c2ccccc2)n1C	39*!	-5	-1	-1	-21	1
CC(C)Cn1c(N)c(C(=O)COC(=O)CCc2nc3ccccc3c(=O)[nH]2)c(=O)n(C)c1=O	-8	-7	-3	54*	-5	2
O=C(CCc1nc2ccccc2c(=O)[nH]1)NNC(=O)c1ccc(Cl)cc1	6	8	0	61*	8	0
CC(=O)N1CCN(C(=O)CCc2nc3ccccc3c(=O)[nH]2)CC1	13	x	1	61*	-43	8
Cc1ccc(-n2sc3cc(F)ccc3c2=O)c(C)c1	-3	8	-2	-31	14	27
CCc1nc2c(OCc3ccc(C(F)(F)F)cc3)cccn2c1N(C)C(=O)c1ccncc1	54*	8	-1	-2	x	x
S=C(Nc1ccc(N2CCOCC2)cc1)Nc1ccc2nc(-c3ccco3)c(-c3ccco3)nc2c1	5	26	1	56*	-18	23
Cc1ccc(NC(=O)c2ccc([N+](=O)[O-])o2)cc1C	0	73	-3	-6	11	-1
COc1ccc(NC(=O)c2cnn3c(C(F)(F)F)cc(-c4ccco4)nc23)cc1OC	-22	6	-2	46	22	-6
O=C(COC(=O)COc1ccc(Cl)cc1Br)NCc1cccs1	19	-3	-1	-3	53*	-1
CCN(CC)C(=O)c1sc(NC(=O)Cc2ccc(OC)cc2)c(C#N)c1C	45*	-18	11	-3	15	-2
CN1CCN(C2=CC3=CC(=C(C#N)C#N)CCC3CC2)CC1 (stereo unspecified)	-98	-218	0	34	-172	241*
CCc1nc2oc3ccccc3c(=O)c2c(=O)n1-c1ccccc1	30*	x	-1	8	-1	-3
COc1ccc(-c2ccc(/C=C3/C(=N)N4C(C)=CSC4=NC3=O)o2)c([N+](=O)[O-])c1	43*	x	3	-16	-21	1
CCc1nc2ccc(C(=O)Nc3cccc(OCC(=O)N(C)C)c3)cn2c1N(C)Cc1cc2ccccc2s1	6	9	1	54*	x	x
C=CCn1c(N)c(C(=O)OC(C)(C)C)c2nc3ccccc3nc21	-8	1	-2	2	9	-2
COC1=CC(=Cc2c(N)n3nc(CC(=O)N4CCCCC4)sc3nc2=O)C=C(OC)C1=O	-9	x	0	-2	-135	173*
CN(C)CCC(=O)c1cccc(Br)c1	-5	x	8	-2	-34	1
O=c1[nH]c(SCCOc2ccccc2F)nc2ccccc12	1	-18	0	12	-2	-3
CCOc1cccc(-c2c(C(=O)N/N=C(\C)c3ccccn3)nnn2-c2nonc2N)c1	-8	x	0	51*	-14	-1
O=C(NC(=S)Nc1ccc(-c2ccccc2)cc1)c1ccccc1	26	-28	-5	3	-10	0
COc1ccccc1C1CC(c2cccc(NS(C)(=O)=O)c2)=NN1S(=O)(=O)c1ccccc1 (stereo unspecified)	37*	x	0	0	-4	1
N#Cc1ccc(NC(=O)COC(=O)CSc2nnc(-c3ccc(Cl)cc3)o2)cc1	1	x	4	-4	52*	4
Cc1cccc(N/C(N)=N/c2nc(C)cc(C)n2)c1	-5	11	-2	-2	-53	81*
SMILES	SKN-1 block	H9c2 TAG inh	hiPSC survival	Cardio protect	CRFR2-BP antag	CRFR2-BP ag
O=C(NCc1ccc(Cl)cc1)c1ccc(-c2ccc(F)c(F)c2)c2ccoc12	36*	-38	2	-4	x	x
N#C/C(=C\c1ccc(N2CCCCC2)o1)C(=O)Nc1cccc(Br)c1	27	x	-2	-15	-265	312*
COc1ccc(NC(=O)CC(c2ccc(F)cc2)c2ccc(OC)cc2)cc1 (stereo unspecified)	3	x	2	1	2	-1
Cc1cccc(C(C)C)c1-n1nnnc1-c1ccccc1	-12	x	-1	-10	54*	-5
CCN(C[C@H]1N[C@@](CC)(C(=O)OC)[C@H]2C(=O)N(Cc3ccccc3)C(=O)[C@@H]12)S(=O)(=O)c1ccc(-c2ccccc2)cc1	7	45	-2	-5	-5	5
C/C(CC(=O)Nc1ccc(Cl)cn1)=N\NC(=O)Cc1cccs1	-7	11	0	3	-6	0
CC1(C(=O)NS(=O)(=O)C2CC2)CCCN(C(=O)Cc2ccc(F)cc2)C1 (stereo unspecified)	-10	-1	4	1	x	x
CCOC(=O)c1ccc(-c2ccc3ncnc(NCc4csc(C)n4)c3c2)o1	4	-3	-2	68*	x	x
CCCCCCCCCCCC(=O)NC(C(=O)OCC)C(O)c1cccc([N+](=O)[O-])c1 (stereo unspecified)	0	-9	0	-31	8	-1
Cc1nnc(NC(=O)c2ccc(S(=O)(=O)N3CC(C)CC(C)C3)cc2)o1 (stereo unspecified)	7	x	0	25	1	-4
O=C1S/C(=C\c2ccc(O)c([N+](=O)[O-])c2)C(=O)N1c1ccccc1Cl	-1	1	0	-23	55*	1
COc1ccc(NC(=S)N(Cc2cccnc2)Cc2cc3cc(OC)c(OC)cc3[nH]c2=O)cc1	-14	5	0	66*	15	0
C=CCCC(=O)N1C[C@H]2CCN(C)[C@H]2C[C@H]1c1ccc(Br)cc1	11	x	6	1	x	x
CCCCCCN1C[C@H](n2cc(C3CC3)nn2)[C@@H](O)C[C@@H]1c1ccc(Cl)cc1	9	3	-2	1	-9	-2
COc1ccccc1C(=O)NC(=O)COC(=O)Cn1[nH]c(=O)c2ccccc2c1=O	-6	-10	0	84*	-7	-1
O=C(COC(=O)c1ccc(S(=O)(=O)NCc2ccco2)cc1)Nc1ccc(OC(F)F)cc1	0	-4	1	-2	-4	0
COc1ccc(C(=O)Nc2cc3c(cc2N2CCCCC2)n(C)c(=O)n3C)cc1OC	15	x	0	30	18	-2
COc1ccccc1N1CCN(C2CCCN(C(=O)c3cscn3)C2)CC1 (stereo unspecified)	5	x	0	1	2	-1
O=C(c1cccnc1)C1Cc2ccccc2C1=O (stereo unspecified)	36*	x	1	2	13	0
